Measurements: article PMC7862700, “An all-to-all approach to the identification of sequence-specific readers for epigenetic DNA modifications on cytosine”

Legend:
Assay in all cases: DAPPL (digital affinity profiling via proximity ligation, sequencing); 10 mM Tris-HCl pH 7.5, 50 mM NaCl, 1 mM DTT, 4% glycerol, room temperature, 30 min; GST-TFs on glutathione beads, 16-mer random dsDNA library, 0.1% formaldehyde crosslink after washing; high values mean tight binding
FLI1 = molecular target: T1, FLI1 (Homo sapiens, UniProt Q01543 1-452); details: protein: recombinant; tags: N-terminal GST; dsDNA, one strand shown
T1 sequence: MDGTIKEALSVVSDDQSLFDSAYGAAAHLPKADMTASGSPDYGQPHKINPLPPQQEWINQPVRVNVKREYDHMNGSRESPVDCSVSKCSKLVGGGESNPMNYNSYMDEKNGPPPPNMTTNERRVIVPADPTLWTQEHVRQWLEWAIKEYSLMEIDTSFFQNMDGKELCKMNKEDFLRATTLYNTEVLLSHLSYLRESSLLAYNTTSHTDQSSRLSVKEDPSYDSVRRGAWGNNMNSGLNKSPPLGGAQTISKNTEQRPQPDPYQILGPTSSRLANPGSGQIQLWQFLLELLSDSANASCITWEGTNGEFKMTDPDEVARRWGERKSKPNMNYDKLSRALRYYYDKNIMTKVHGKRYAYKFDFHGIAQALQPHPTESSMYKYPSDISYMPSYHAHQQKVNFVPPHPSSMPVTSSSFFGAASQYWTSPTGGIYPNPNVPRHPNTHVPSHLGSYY
Procedure, shortened: (§1)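 Human transcription factors fused to GST were expressed in yeast, captured on glutathione beads, given DNA barcodes and pooled with a GST-only negative control. Pools were incubated with 200 nmole of a 16-mer random double-stranded DNA library in Tris/NaCl/DTT/glycerol buffer at room temperature for 30 min. They were then washed, crosslinked with 0.1% formaldehyde, proximity-ligated (BsaI/T4 ligase, 1 h, 37 °C), PCR-amplified and sequenced on an Illumina NextSeq500. Binding signal is each 6-mer's read frequency for a factor divided by its frequency for the GST control.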

ELK1 = molecular target: T2, ELK1 (Homo sapiens, UniProt P19419 1-428); details: protein: recombinant; tags: N-terminal GST; dsDNA, one strand shown
T2 sequence: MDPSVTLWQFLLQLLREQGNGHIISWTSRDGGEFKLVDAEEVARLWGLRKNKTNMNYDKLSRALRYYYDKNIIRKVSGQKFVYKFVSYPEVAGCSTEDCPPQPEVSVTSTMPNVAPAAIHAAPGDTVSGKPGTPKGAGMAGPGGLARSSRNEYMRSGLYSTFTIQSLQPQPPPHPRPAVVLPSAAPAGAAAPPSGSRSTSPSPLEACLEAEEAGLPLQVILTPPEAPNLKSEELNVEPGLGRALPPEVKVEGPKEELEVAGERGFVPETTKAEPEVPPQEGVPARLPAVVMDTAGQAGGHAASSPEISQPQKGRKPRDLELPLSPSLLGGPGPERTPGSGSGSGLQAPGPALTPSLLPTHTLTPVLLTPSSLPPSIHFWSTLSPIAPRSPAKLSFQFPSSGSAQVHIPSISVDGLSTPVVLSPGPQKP
Procedure, shortened: as §1

GABPA = molecular target: T3, GABPA (Homo sapiens, UniProt Q06546 1-454); details: protein: recombinant; tags: N-terminal GST; dsDNA, one strand shown
T3 sequence: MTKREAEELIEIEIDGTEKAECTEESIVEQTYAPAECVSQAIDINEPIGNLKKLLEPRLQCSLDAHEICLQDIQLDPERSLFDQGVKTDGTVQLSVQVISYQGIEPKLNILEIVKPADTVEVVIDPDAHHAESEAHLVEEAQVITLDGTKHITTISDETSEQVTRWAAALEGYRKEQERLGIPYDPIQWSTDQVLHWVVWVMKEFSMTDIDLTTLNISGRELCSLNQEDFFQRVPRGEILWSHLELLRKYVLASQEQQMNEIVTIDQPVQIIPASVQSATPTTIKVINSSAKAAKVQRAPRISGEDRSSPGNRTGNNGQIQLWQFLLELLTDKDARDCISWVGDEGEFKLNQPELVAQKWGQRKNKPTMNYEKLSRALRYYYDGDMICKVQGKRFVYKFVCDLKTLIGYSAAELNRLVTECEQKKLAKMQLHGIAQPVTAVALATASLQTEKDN
Procedure, shortened: as §1

ERG = molecular target: T4, ERG (Homo sapiens, UniProt P11308 1-479); details: protein: recombinant; tags: N-terminal GST; dsDNA, one strand shown
T4 sequence: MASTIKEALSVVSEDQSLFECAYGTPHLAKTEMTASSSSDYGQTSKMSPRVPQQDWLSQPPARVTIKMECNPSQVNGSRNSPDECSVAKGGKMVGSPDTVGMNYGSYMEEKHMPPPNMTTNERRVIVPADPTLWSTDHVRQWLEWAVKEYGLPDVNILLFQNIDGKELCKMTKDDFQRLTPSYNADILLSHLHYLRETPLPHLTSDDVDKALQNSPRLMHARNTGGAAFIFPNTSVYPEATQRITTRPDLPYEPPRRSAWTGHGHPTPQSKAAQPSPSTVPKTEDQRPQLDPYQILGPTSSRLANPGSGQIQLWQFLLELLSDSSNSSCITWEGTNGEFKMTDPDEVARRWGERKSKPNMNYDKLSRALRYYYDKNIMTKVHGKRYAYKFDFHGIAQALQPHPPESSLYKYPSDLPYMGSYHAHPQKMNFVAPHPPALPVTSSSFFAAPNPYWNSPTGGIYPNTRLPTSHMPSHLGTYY
Procedure, shortened: as §1

ELF1 = ELF1 (Homo sapiens, UniProt P32519 1-619); details: protein: recombinant; tags: N-terminal GST; dsDNA, one strand shown
ELF1, sequence (P32519 whole entry): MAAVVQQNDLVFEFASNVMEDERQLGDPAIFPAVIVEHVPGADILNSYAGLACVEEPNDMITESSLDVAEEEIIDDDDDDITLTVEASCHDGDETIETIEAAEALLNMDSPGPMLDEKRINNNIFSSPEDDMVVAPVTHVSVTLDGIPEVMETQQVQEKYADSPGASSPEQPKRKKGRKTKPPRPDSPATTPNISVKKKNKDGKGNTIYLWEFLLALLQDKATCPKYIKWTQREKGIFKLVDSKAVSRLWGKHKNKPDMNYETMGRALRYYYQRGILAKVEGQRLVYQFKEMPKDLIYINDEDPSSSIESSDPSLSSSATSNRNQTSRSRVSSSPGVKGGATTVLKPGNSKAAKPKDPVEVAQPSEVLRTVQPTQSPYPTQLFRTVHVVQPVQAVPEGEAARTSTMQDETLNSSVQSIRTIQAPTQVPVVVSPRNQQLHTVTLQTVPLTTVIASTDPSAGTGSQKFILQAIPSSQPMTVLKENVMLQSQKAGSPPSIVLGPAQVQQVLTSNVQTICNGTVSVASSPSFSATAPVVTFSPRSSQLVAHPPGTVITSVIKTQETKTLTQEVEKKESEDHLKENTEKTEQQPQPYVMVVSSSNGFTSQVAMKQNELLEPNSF
Procedure, shortened: as §1

EHF = molecular target: T5, EHF (Homo sapiens, UniProt Q9NZC4 1-300); details: protein: recombinant; tags: N-terminal GST; dsDNA, one strand shown
T5 sequence: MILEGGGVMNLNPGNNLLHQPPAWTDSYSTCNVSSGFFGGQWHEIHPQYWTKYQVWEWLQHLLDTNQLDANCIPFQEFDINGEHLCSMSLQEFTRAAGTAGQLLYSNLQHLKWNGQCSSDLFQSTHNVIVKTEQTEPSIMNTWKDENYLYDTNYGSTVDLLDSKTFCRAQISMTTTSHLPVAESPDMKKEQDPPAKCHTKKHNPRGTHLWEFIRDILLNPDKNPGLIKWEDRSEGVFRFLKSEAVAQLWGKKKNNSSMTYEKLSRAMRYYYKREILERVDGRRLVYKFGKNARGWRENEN
Procedure, shortened: as §1

SPI1 = SPI1 (Homo sapiens, UniProt P17947 1-270); details: protein: recombinant; tags: N-terminal GST; dsDNA, one strand shown
Procedure, shortened: as §1

SPIB = SPIB (Homo sapiens, UniProt Q01892 1-262); details: protein: recombinant; tags: N-terminal GST; dsDNA, one strand shown
SPIB, sequence (Q01892 whole entry): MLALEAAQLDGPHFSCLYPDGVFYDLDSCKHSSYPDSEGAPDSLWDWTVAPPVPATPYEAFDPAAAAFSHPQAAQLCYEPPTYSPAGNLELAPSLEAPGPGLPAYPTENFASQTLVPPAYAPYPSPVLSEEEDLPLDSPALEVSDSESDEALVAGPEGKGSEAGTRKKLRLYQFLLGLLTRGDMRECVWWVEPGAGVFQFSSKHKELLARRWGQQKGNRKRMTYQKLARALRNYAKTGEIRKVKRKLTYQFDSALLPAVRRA
Procedure, shortened: as §1

ELK3 = molecular target: T6, ELK3 (Homo sapiens, UniProt P41970 1-407); details: protein: recombinant; tags: N-terminal GST; dsDNA, one strand shown
T6 sequence: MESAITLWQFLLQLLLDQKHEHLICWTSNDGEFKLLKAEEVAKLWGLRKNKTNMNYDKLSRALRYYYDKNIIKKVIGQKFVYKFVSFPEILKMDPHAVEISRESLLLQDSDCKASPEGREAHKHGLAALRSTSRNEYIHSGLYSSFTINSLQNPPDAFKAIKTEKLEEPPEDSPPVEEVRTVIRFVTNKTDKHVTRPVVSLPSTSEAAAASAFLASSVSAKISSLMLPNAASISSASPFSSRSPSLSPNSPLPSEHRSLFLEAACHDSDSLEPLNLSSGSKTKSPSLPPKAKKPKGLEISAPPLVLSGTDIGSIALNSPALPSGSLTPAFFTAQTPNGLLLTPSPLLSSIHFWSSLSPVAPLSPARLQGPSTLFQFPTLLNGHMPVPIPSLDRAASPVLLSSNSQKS
Procedure, shortened: as §1

FEV = molecular target: T7, FEV (Homo sapiens, UniProt Q99581 1-238); details: protein: recombinant; tags: N-terminal GST; dsDNA, one strand shown
T7 sequence: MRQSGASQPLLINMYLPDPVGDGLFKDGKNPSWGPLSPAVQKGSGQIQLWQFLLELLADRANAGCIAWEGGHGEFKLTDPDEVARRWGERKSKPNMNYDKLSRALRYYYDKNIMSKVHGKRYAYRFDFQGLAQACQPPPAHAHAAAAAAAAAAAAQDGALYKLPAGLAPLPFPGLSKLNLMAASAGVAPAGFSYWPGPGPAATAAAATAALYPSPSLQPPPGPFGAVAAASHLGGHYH
Procedure, shortened: as §1

ETV5 = ETV5 (Homo sapiens, UniProt P41161 1-510); details: protein: recombinant; tags: N-terminal GST; dsDNA, one strand shown
ETV5, sequence (P41161 whole entry): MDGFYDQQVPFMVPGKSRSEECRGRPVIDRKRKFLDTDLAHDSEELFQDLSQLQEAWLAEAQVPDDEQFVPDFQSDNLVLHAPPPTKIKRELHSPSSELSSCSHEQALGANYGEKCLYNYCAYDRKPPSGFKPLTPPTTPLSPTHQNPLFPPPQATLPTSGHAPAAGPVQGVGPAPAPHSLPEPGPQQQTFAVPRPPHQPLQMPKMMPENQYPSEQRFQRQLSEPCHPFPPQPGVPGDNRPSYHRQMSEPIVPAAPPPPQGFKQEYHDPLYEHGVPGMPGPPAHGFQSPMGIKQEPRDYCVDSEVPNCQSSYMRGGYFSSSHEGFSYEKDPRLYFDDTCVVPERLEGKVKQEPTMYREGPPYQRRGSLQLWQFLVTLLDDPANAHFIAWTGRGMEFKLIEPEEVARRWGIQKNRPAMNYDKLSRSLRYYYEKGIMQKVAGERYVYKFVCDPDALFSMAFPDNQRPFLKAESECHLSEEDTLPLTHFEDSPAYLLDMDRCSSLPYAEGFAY
Procedure, shortened: as §1

HSF1 = HSF1 (Homo sapiens, UniProt Q00613 1-529); details: protein: recombinant; tags: N-terminal GST; chain copies: 3; dsDNA, one strand shown
HSF1, sequence (Q00613 whole entry): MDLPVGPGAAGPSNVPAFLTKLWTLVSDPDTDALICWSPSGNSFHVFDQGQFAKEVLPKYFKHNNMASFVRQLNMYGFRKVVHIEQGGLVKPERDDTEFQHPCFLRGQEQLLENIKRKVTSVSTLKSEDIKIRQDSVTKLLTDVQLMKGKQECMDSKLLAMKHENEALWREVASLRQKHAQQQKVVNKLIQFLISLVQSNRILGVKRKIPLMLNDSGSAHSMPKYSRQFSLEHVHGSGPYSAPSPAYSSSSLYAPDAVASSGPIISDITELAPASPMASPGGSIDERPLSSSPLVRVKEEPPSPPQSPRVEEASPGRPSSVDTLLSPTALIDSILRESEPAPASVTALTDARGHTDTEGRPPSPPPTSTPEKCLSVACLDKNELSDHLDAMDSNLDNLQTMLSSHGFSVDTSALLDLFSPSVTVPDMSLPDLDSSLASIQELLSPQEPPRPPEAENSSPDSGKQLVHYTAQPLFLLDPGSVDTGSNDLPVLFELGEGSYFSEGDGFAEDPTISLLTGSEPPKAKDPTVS
Procedure, shortened: as §1

SPIC = molecular target: T8, SPIC (Homo sapiens, UniProt Q8N5J4 1-248); details: protein: recombinant; tags: N-terminal GST; dsDNA, one strand shown
T8 sequence: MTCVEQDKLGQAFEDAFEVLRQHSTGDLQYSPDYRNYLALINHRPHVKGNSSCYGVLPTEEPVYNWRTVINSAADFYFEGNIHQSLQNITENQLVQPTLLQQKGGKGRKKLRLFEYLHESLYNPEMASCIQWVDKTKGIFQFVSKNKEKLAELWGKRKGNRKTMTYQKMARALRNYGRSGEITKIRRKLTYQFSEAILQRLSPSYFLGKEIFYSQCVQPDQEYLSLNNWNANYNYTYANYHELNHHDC
Procedure, shortened: as §1

ELF4 = ELF4 (Homo sapiens, UniProt Q99607 1-663); details: protein: recombinant; tags: N-terminal GST; dsDNA, one strand shown
ELF4, sequence (Q99607 whole entry): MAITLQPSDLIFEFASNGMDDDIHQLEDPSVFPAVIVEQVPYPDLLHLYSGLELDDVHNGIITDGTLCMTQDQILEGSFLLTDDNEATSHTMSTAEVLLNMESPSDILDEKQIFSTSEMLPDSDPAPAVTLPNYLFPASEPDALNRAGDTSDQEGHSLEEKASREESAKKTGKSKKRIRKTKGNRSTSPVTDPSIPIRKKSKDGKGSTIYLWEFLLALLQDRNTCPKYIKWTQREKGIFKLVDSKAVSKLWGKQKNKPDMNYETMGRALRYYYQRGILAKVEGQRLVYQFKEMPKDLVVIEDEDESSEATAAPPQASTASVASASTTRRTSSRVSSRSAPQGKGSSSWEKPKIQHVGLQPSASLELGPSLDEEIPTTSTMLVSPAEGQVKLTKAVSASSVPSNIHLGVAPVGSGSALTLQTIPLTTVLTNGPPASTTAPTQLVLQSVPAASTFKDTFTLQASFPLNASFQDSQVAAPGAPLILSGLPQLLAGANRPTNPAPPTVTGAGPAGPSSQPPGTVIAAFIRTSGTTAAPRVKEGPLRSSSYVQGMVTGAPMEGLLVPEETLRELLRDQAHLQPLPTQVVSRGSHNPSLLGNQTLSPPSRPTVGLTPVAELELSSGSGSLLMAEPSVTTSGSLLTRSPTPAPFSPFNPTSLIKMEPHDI
Procedure, shortened: as §1

ELK4 = molecular target: T9, ELK4 (Homo sapiens, UniProt P28324-2 1-405); details: protein: recombinant; tags: N-terminal GST; dsDNA, one strand shown
T9 sequence: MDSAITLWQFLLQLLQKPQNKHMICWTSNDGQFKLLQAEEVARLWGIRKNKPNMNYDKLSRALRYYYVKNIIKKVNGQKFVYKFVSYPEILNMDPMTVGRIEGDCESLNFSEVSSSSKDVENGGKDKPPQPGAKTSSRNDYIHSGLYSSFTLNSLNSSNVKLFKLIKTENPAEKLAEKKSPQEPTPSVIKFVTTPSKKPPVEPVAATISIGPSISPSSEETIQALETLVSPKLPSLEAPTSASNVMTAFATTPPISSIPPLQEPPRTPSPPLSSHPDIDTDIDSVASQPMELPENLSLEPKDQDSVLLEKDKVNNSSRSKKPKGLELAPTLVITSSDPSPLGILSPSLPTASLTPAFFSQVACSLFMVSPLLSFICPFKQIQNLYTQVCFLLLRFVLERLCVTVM
Procedure, shortened: as §1

ETV2 = molecular target: T10, ETV2 (Homo sapiens, UniProt O00321 1-342); details: protein: recombinant; tags: N-terminal GST; dsDNA, one strand shown
T10 sequence: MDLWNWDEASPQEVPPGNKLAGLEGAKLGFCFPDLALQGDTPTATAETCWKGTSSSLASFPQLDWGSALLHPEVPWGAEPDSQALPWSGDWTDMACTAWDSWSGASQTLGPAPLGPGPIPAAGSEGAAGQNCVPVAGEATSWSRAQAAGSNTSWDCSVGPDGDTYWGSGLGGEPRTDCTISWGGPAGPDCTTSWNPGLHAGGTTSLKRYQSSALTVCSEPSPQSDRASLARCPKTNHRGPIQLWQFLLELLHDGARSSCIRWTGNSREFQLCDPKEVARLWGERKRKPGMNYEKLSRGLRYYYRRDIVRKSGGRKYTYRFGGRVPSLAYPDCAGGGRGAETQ
Procedure, shortened: as §1

ELF3 = molecular target: T11, ELF3 (Homo sapiens, UniProt P78545 1-371); details: protein: recombinant; tags: N-terminal GST; dsDNA, one strand shown
T11 sequence: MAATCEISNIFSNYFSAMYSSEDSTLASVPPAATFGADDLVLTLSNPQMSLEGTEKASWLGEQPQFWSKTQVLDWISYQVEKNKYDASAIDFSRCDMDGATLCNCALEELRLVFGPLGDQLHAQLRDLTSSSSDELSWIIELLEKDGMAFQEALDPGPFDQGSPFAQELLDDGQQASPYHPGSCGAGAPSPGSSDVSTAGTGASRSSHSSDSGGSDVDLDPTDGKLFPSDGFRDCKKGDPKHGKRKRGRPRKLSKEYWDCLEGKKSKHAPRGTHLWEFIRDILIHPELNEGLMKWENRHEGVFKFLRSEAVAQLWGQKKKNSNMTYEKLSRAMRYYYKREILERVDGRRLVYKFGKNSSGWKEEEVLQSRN
Procedure, shortened: as §1

CRX = CRX (Homo sapiens, UniProt O43186 1-299); details: protein: recombinant; tags: N-terminal GST; dsDNA, one strand shown
CRX, sequence (O43186 whole entry): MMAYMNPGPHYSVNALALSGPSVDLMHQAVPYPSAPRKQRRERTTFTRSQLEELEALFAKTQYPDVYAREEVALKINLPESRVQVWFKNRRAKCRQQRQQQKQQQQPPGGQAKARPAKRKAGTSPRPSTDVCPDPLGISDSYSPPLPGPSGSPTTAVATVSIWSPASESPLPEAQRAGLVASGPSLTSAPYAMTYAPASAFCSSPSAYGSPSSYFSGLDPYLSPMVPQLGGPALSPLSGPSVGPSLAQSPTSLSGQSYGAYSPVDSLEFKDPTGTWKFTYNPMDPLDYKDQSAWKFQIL
Procedure, shortened: as §1

ETV1 = ETV1 (Homo sapiens, UniProt P50549 1-477); details: protein: recombinant; tags: N-terminal GST; dsDNA, one strand shown
ETV1, sequence (P50549 whole entry): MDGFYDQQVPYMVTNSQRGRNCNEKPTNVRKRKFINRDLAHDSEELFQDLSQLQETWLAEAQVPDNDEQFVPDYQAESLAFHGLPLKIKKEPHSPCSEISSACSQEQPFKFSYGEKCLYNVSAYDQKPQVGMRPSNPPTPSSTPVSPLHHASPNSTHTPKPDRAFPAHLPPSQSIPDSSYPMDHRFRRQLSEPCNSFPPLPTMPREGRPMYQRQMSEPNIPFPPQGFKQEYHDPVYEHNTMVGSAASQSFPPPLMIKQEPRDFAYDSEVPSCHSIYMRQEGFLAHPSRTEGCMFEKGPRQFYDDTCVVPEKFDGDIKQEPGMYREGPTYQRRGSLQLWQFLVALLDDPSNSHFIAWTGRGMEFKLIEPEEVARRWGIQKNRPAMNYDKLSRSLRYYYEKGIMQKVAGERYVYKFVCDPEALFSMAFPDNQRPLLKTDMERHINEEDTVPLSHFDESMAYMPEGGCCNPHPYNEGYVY
Procedure, shortened: as §1

## TAAGTT
FLI1
  binding signal: 1.23 fold enrichment (6-mer frequency, TF over GST control)
ELK1
  binding signal: 1.39 fold enrichment (6-mer frequency, TF over GST control)
GABPA
  binding signal: 1.33 fold enrichment (6-mer frequency, TF over GST control)
ERG
  binding signal: 1.25 fold enrichment (6-mer frequency, TF over GST control)
ELF1
  binding signal: 1.3 fold enrichment (6-mer frequency, TF over GST control)
EHF
  binding signal: 1.38 fold enrichment (6-mer frequency, TF over GST control)
SPI1
  binding signal: 1.31 fold enrichment (6-mer frequency, TF over GST control)
SPIB
  binding signal: 1.35 fold enrichment (6-mer frequency, TF over GST control)
ELK3
  binding signal: 1.27 fold enrichment (6-mer frequency, TF over GST control)
FEV
  binding signal: 1.24 fold enrichment (6-mer frequency, TF over GST control)
ETV5
  binding signal: 1.37 fold enrichment (6-mer frequency, TF over GST control)
HSF1
  binding signal: 1.45 fold enrichment (6-mer frequency, TF over GST control)
SPIC
  binding signal: 1.36 fold enrichment (6-mer frequency, TF over GST control)
ELF4
  binding signal: 1.34 fold enrichment (6-mer frequency, TF over GST control)
ELK4
  binding signal: 1.22 fold enrichment (6-mer frequency, TF over GST control)
ETV2
  binding signal: 1.25 fold enrichment (6-mer frequency, TF over GST control)
ELF3
  binding signal: 1.09 fold enrichment (6-mer frequency, TF over GST control)
CRX
  binding signal: 1.94 fold enrichment (6-mer frequency, TF over GST control)
ETV1
  binding signal: 1.34 fold enrichment (6-mer frequency, TF over GST control)
